Source: PubChem BioAssay (NCATS)
Inconclusive results are not listed. Unless noted, calls come from the whole dose curve; as a rule, active = well fitted curve in either direction with a large enough effect (not every such curve was filed as active); inconclusive = small, poorly fitted or top-dose-only effect, or another doubt; inactive = flat fitted curve, though single readings scatter.

Key:
[1] = AP1 Signaling Pathway (AID 357); conditions: ME-180 AP-1-bla reporter, EGF-induced, beta-lactamase ratio, 5 h; at 17.2 µM (top of the series) unless noted; note: % is set by controls: 0 for no effect and ±100 for the full control effect
Outline: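 ME-180 cells with beta-lactamase reporter under AP-1 response element, stimulated with EC50 EGF; compounds tested in titration series, 5 h at 37 °C. CCF4 substrate added 2.5 h at room temperature; 460/530 nm emission ratio gave %activity and AC50.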

[2] = NFAT Signaling Pathway (AID 444); conditions: Jurkat NFAT-bla M1, carbachol, beta-lactamase ratio, 5 h; at 17.2 µM (top of the series) unless noted;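 note: carbachol stimulus at about its EC50 of 1 µM final; % is set by controls: 0 for no effect and ±100 for the full control effect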
Outline: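 Jurkat cells with NFAT-driven β-lactamase reporter and co-expressed M1 receptor, stimulated with carbachol (final 1 uM, ~EC50), compound titration, 5 h at 37 °C. CCF4 loaded 1 h at RT; 460/530 nm ratio gave %activity and AC50.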

[3] = target: Glucocorticoid receptor (Homo sapiens) (UniProt P04150); assay: GR-GFP Redistribution (AID 450;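 active = compounds whose dose series gives a full or clear partial fitted curve of increased nuclear translocation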; note: potency is the fitted concentration of half-maximal effect)
Chain of Glucocorticoid receptor (Homo sapiens) (P04150 whole entry, looked up): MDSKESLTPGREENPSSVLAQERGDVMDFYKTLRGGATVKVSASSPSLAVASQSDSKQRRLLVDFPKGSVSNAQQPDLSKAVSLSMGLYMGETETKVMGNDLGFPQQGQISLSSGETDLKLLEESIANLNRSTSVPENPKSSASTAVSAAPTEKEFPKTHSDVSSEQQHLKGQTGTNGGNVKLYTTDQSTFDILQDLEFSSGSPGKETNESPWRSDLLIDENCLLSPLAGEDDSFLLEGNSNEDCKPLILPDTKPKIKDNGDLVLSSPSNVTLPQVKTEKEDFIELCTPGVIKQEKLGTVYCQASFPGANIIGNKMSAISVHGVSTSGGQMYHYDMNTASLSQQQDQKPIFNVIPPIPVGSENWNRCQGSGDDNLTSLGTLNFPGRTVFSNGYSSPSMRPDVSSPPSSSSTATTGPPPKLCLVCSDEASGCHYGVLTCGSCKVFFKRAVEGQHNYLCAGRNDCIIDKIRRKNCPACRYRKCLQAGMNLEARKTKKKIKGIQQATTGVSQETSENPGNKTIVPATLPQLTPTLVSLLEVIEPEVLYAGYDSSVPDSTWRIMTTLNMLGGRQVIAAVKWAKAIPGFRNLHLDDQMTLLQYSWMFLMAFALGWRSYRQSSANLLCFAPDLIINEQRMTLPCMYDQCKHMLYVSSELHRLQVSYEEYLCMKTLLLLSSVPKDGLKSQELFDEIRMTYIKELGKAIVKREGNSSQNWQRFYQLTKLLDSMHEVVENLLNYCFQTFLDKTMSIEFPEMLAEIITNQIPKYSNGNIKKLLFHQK

[4] = Stat Signaling Pathway (AID 446); conditions: ME-180 SIE beta-lactamase reporter, IL-6 stimulated, 5 h; at 17.2 µM (top of the series) unless noted;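 note: ME-180 cervical cancer cells given 40 pM IL-6 alongside compound; SIE-controlled beta-lactamase reporter measured as 460/530 nm FRET emission ratio; % is set by controls: 0 for no effect and ±100 for the full control effect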
Outline: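 FRET read-out (405 nm excitation, 460/530 nm emission) of a beta-lactamase reporter under a STAT-inducible element in ME-180 cervical carcinoma cells. Cells with compound receive 40 pM IL-6 for 5 h. Values are normalised to AC90 stimulation and AC90 JAK-inhibitor controls.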

[5] = qHTS Assay for Identification of Small Molecule Agonists for Hypoxia Response Element Signaling Pathway (AID 914; active = well fitted activation curve with a large enough effect in the signal ratio, with a control signal flat, not every such curve was filed as active; the % refers to the signal ratio; note: % of control where 0% means no effect); conditions: ME-180 (cervical carcinoma) HRE-bla reporter, beta-lactamase ratio, CoCl2, 17 h; activation: active compounds read high
Outline: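 Read-out: CCF4 FRET ratio of 460nm to 530nm emission (excitation 405nm) after 2.5 hours at room temperature, taken from HRE-bla ME-180 cells that had been exposed to compound and EC50 CoCl2 for 17 hours.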

Cc1nn(-c2cccc(Cl)c2)c2c1C(c1ccncc1)C(C#N)=C(N)O2 (stereo not drawn)
inactive: activity change, negative = inhibition [1] 17.6% | activity change, negative = inhibition [2] -16.8% | Potency [3] > 20.6 µM

CC(=O)Nc1ccccc1O
inactive: activity change, negative = inhibition [1] 0.55% | activity change, negative = inhibition [2] 16% | activity, negative = inhibition [4] 2.83% | activation [5] 8.91%

COC(=O)c1ccc(=O)n(Cc2ccc3c(c2)OCO3)c1
inactive: activity change, negative = inhibition [1] -0.911% | activity change, negative = inhibition [2] 6.79% | activity, negative = inhibition [4] -1.86% | Potency [3] > 20.6 µM | activation [5] 26.1%

Cn1c(NCCCO)nc2c1c(=O)n(Cc1ccccc1F)c(=O)n2C
inactive: activity change, negative = inhibition [1] -2.43% | activity change, negative = inhibition [2] 8.23% | activity, negative = inhibition [4] -2.21% | Potency [3] > 20.6 µM | activation [5] -5.37%

CCCCNc1nc2c(c(=O)n(C)c(=O)n2C)n1Cc1cccc(OC)c1
inactive: activity change, negative = inhibition [1] -11.7% | activity change, negative = inhibition [2] 2.13% | Potency [3] > 20.6 µM

Cc1cccc(N2CC(=O)N(c3cccc(C)c3)CC2=O)c1
inactive: activity change, negative = inhibition [1] 5.22% | activity change, negative = inhibition [2] 5.99% | activity, negative = inhibition [4] 0.983% | Potency [3] > 20.6 µM | activation [5] 1.3%

COCc1cc(C)nc(SCC(=O)Nc2ccc(C)c(C)c2)c1C#N
inactive: activity change, negative = inhibition [1] 2.07% | activity change, negative = inhibition [2] 3.23% | Potency [3] > 20.6 µM

Cc1ccc(-n2c(SCC(=O)NCc3ccco3)nc3nc4c(cc3c2=O)COC(C)(C)C4)cc1
inactive: activity change, negative = inhibition [1] -7.85% | activity change, negative = inhibition [2] -16.8% | activity, negative = inhibition [4] -3.2% | Potency [3] > 20.6 µM | activation [5] -23.6%

CC(C)(C)C1=Nn2c(nnc2-c2ccccn2)SC1
inactive: activity change, negative = inhibition [1] 4.11% | activity change, negative = inhibition [2] 0.351% | activity, negative = inhibition [4] 4.69% | Potency [3] > 20.6 µM | activation [5] -1.04%

CCCOC(=O)CSC1=C(C#N)C(c2ccc3c(c2)OCO3)CC(=O)N1 (stereo not drawn)
inactive: activity change, negative = inhibition [1] -0.809% | activity change, negative = inhibition [2] 11.1% | activity, negative = inhibition [4] 1.94% | Potency [3] > 20.6 µM | activation [5] -15.4%

CCN1CCCC1Cn1cnc2c([nH]c3ccc(C)cc32)c1=O (stereo not drawn)
inactive: activity change, negative = inhibition [1] -6.04% | activity change, negative = inhibition [2] 8.74% | activity, negative = inhibition [4] 3.87% | Potency [3] > 20.6 µM | activation [5] 9.56%

O=C1C2ON(c3ccccc3)C(c3cccnc3)C2C(=O)N1c1ccc(Cl)c(Cl)c1 (stereo not drawn)
inactive: activity change, negative = inhibition [1] -4.98% | activity change, negative = inhibition [2] 16% | activity, negative = inhibition [4] -9.39% | Potency [3] > 20.6 µM | activation [5] 2.42%

Cc1cc(/C=N\O)c(C)n1-c1ccncc1
inactive: activity change, negative = inhibition [1] 0.0567% | activity change, negative = inhibition [2] 23.9% | activity, negative = inhibition [4] -5.06% | Potency [3] > 20.6 µM | activation [5] 1.93%
